Sampled rows, rich in hits. Any-hit rate of the full collection: about 3%.
TRAIL sens C8: viability loss with TRAIL in NB7+C8 cells, primary screen, TRAIL sensitizer project, cell-based, ATPlite luminescence. inhibition (viability loss, TRAIL sensitization), % at 10 µM. actives 1% (n = 360,000);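 active means compounds causing at least 50% loss of cell viability in the single-dose screen, relative to plate controls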
PPC-1+TRAIL kill: compounds killing PPC-1 cancer cells with TRAIL present, primary screen, TRAIL potentiator project, ATPLite luminescence, uHTS; PPC-1 cells + TRAIL, ATPLite viability luminescence; cell killing (% activity), % at 4 µM or 5 µM; actives 0.41% (n = 220,000); AID 1443, 2008;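 active means cell killing above 50% in the first pass at 4 µM, then a duplicate retest at 5 µM averaging 50% or more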;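 further: plate controls were cells with TRAIL plus DMSO for no effect and medium-only wells lacking cells for full effect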
SENP7 block: SENP7 protease inhibitors, primary screen, biochemical, luminescence, uHTS | actives 1.5% (n = 330,000) | inhibition, % at 5 µM | recombinant SENP7, Z-RLRGG-aminoluciferin luminescence, 40 min | Sentrin-specific protease 7 (Homo sapiens), Q9BQF6;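 active means inhibition above about 50% at the single test dose, limit read from the data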;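 further: plate controls were DMSO with enzyme for no effect and no enzyme buffer wells for full effect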
Target sequence (Q9BQF6 706-1050 limits assumed): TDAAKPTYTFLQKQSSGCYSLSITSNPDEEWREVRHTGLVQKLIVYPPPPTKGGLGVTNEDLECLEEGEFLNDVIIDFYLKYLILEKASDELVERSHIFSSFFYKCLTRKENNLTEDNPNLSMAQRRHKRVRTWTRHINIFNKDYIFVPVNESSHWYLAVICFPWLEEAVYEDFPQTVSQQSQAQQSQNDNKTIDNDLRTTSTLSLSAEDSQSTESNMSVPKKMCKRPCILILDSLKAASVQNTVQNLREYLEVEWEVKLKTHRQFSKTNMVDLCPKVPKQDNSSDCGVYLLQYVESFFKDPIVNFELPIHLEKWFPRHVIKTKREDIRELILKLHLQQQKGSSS
SENP8 block-1: human SENP8 protease inhibitors, primary screen, biochemical, fluorescence, Nedd8 protein substrate, uHTS; recombinant SENP8; Sentrin-specific protease 8 (Homo sapiens), Q96LD8; actives 0.64% (n = 360,000); inhibition, % at 20 µM; in the data active means inhibition mostly above about 40%, no sharp cut-off; inactive means mostly below about 27%
SENP6 block: SENP6 protease inhibitors, primary screen, biochemical, luminescence, uHTS. inhibition, % at 10 µM. actives 1.8% (n = 330,000). AID 2599, 2010. Recombinant SENP6 catalytic domain, aminoluciferin luminescence;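 active means inhibition above about 50% at the single tested dose, limit read from the data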;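 further: plate controls were DMSO wells with enzyme for no effect and DMSO wells lacking enzyme for full effect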
SENP8 block-2: SENP8 protease inhibitors, primary screen, biochemical, luminescence; actives 1.2% (n = 330,000); Sentrin-specific protease 8 (Homo sapiens), Q96LD8; inhibition, % at 10 µM; purified SENP8, Z-RLRGG-aminoluciferin cleavage; in the data active means inhibition above about 50%
SENP8 conf: SENP8 protease inhibitors, retest, confirmation, biochemical, luminescence, single concentration. shares compounds with SENP7 block. Recombinant SENP8, Z-RLRGG-aminoluciferin luminescence, 60 min. inhibition, % at 12.5 µM. actives 40% (n = 6,200). AID 488912, 2010;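 active means mean inhibition across replicates above about 50%, limit read from the data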
SENP6 confirm: SENP6 protease inhibitors, confirmation, biochemical, luminescence, single concentration; recombinant SENP6, Z-RLRGG-aminoluciferin luminescence; actives 58% (n = 6,200); AID 488915, 2010; shares compounds with SENP7 block; inhibition, % at 12.5 µM
SENP7 confirm: SENP7 protease inhibitors, retest, confirmation, biochemical, luminescence, single concentration. shares compounds with SENP7 block. recombinant SENP7, Z-RLRGG-aminoluciferin luminescence, 40 min. inhibition, % at 12.5 µM. actives 69% (n = 6,200). AID 488917, 2010
Casp3 SENP sel: caspase-3 protease inhibitors, confirmation, selectivity assay for SENP inhibitor project, biochemical, single concentration; shares compounds with SENP7 block; purified caspase-3, Z-DEVD-aminoluciferin luminescence, 60 min; inhibition, % at 12.5 µM; actives 60% (n = 6,200); AID 488918, 2010;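 active means mean inhibition above about 50%, limit read from the data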;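 further: plate controls were enzyme with DMSO for no effect and wells without caspase-3 for full effect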
Target sequence (P42574 28-227 limits assumed): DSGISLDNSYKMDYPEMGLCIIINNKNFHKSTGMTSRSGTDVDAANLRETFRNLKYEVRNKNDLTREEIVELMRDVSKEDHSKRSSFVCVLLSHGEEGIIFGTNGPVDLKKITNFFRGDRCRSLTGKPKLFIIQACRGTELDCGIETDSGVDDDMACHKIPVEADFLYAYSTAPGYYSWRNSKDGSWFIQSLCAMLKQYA
SENP luc ctr: counter-screen for SENP inhibitors: luminescence interference | shares compounds with SENP7 block | Pre-incubated SENP8/Z-RLRGG-aminoluciferin, luciferase luminescence interference | AID 488919 | inhibition, % at 12.5 µM | actives 39% (n = 6,200);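 active means mean inhibition above about 50% when retested at one dose, limit read from the data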;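 further: plate controls were DMSO wells with completed reaction for no effect and substrate without enzyme for full effect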
Active calls of the source: *; i = inactive; / = no result given.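 How the source made its calls, unless noted: active means mean inhibition above about 50% in the one-dose retest (limit read from the data); inactive means the rest.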

SMILES	TRAIL sens C8	PPC-1+TRAIL kill	SENP7 block	SENP8 block-1	SENP6 block	SENP8 block-2	SENP8 conf	SENP6 confirm	SENP7 confirm	Casp3 SENP sel	SENP luc ctr
COc1ccc(-n2nc3cc(C)c(N)c(Br)c3n2)cc1	34.4	41.3	43.8	-482.0	62.9*	40.2	11.6	38.3	53.2*	5.9	6.6
O=C(Nc1c2c(nn1-c1ccc(F)cc1)CS(=O)(=O)C2)c1ccc(S(=O)(=O)N2CCOCC2)cc1	-7.7	-11.4	2.0	6.9	-0.3	-4.0	/	/	/	/	/
NC(=O)CSc1nc(C2CC2)nc2sc3c(c12)CCCC3	29.3	36.1	67.6*	10.7	74.9*	73.7*	-18.5	-4.4	11.3	4.7	16.5
O=C(CNc1cccc2ccccc12)N/N=C/c1ccc([N+](=O)[O-])cc1	29.0	9.3	30.4	-104.8	74.3*	18.1	11.1	6.7	8.1	4.0	2.3
O=C(OCc1nc2ccccc2s1)c1cccs1	23.9	33.6	27.6	-10.4	74.0*	35.8	63.1*	69.7*	84.3*	44.8	63.7*
COc1ccc(/C=C/C(=O)c2ccc(O)cc2)cc1	0.1	21.1	73.9*	35.0	90.8*	90.4*	65.2*	47.8	64.4*	49.4	83.0*
Cn1c(O)c(N=Nc2nc(-c3ccccc3)cs2)c2ccccc21	9.9	16.2	58.8*	29.5	16.2	3.9	1.4	3.9	-5.8	3.5	-5.4
FC(F)(F)c1cnc2c(-c3ccccc3)n[nH]c2c1	3.1	12.3	31.0	-369.9	-0.4	26.7	/	/	/	/	/
CCCCCc1cc(=O)oc2c(C(CCN3CCCCC3)c3ccc(OC)cc3)c(OC)cc(OC)c12 (centres undefined)	38.6	-0.9	2.7	i	0.7	-12.2	/	/	/	/	/
COc1ccc(/C=C/C(=O)c2ccccc2O)cc1	13.3	22.7	67.1*	11.3	81.1*	64.1*	88.2*	84.2*	83.7*	34.9	46.1
CC(=O)c1sc(NC(=O)c2ccc(C)c(C)c2)nc1C	33.2	-8.6	33.2	-10.6	-14.1	-11.1	/	/	/	/	/
c1ccc(Cc2ccc(OCCn3cncn3)cc2)cc1	-5.3	7.1	-6.3	20.7	-5.3	-5.6	/	/	/	/	/
O=C(c1cc2nc(-c3ccccc3)cc(C(F)(F)F)n2n1)N1CCCC1	15.1	/	/	-210.4	/	/	/	/	/	/	/
O=C(Nc1ccc(F)c(Cl)c1)c1cc(C2CCCN(S(=O)(=O)c3cccc4cccnc34)C2)on1 (centres undefined)	24.8	/	/	6.4	/	/	/	/	/	/	/
Cc1noc(C)c1S(=O)(=O)N1CCCCC1c1cc(C(=O)Nc2cccc3c2CCCC3)no1 (centres undefined)	-4.5	/	/	10.4	/	/	/	/	/	/	/
O=C(Cc1ccccc1C(=O)O)Nc1cccc2ccccc12	-9.7	/	-4.6	-58.2	-10.8	-0.4	/	/	/	/	/
CC(C)N1C(=O)S/C(=C\c2ccc(-c3ccc(Cl)c(C(=O)O)c3)o2)C1=O	-3.1	/	77.3*	-191.3	91.2*	86.4*	94.1*	93.7*	98.7*	37.7	89.5*
CCOc1ccc2nc(NC(=O)c3cccnc3)sc2c1	35.0	33.4	86.3*	-133.1	84.2*	70.7*	12.4	20.4	41.0	40.1	6.4
COc1ccc(-c2cc(-c3ccccc3)no2)cc1	59.4*	/	100.2*	16.1	96.5*	91.9*	8.5	81.4*	85.6*	76.1*	48.6
COCCNC(=O)C1(C)CCCN(Cc2sc(C)nc2C)C1 (centres undefined)	-4.6	/	/	13.1	/	/	/	/	/	/	/
Cc1cc2nc(N)sc2cc1C	14.4	25.3	70.3*	19.1	47.0	65.5*	75.3*	73.5*	92.1*	84.3*	72.8*
Cc1cccc(/C=N/NC(=O)c2cccc([N+](=O)[O-])c2)n1	4.3	-3.0	-10.5	15.2	-2.0	1.6	/	/	/	/	/
Cc1c(C)c2ccc(OCc3ccc(C(=O)O)o3)c(C)c2oc1=O	-0.1	-5.8	50.4*	-298.7	77.0*	65.2*	8.9	66.0*	79.4*	16.4	56.6*
NNc1nc2c(-c3ccc(Cl)cc3)nnn2c2ccccc12	36.8	28.6	44.6	-479.3	84.8*	47.6	-17.4	-11.0	-4.6	1.9	-4.2
CCC[n+]1cn(/C(C(=S)Nc2cccc(Cl)c2C)=C(/[O-])c2ccc(OC)c(OC)c2)c2ccccc21	-1.6	14.8	3.0	15.2	-14.6	5.4	/	/	/	/	/
SMILES	TRAIL sens C8	PPC-1+TRAIL kill	SENP7 block	SENP8 block-1	SENP6 block	SENP8 block-2	SENP8 conf	SENP6 confirm	SENP7 confirm	Casp3 SENP sel	SENP luc ctr
Cc1[nH]n(C(N)=S)c(=O)c1N=Nc1ccc([N+](=O)[O-])cc1Cl	2.6	/	69.9*	24.4	93.7*	94.6*	81.0*	95.2*	98.5*	79.3*	13.4
Cc1cc(C)c2c(c1)C(=O)/C(=C/c1ccc(C(=O)O)cc1)CC2	0.5	/	5.4	10.2	92.1*	74.8*	61.5*	51.3*	52.8*	58.3*	18.8
CC1(C)Cc2c(sc(NC(=O)Nc3ccccc3)c2C(N)=O)CO1	1.2	/	53.1*	-84.3	68.0*	55.5*	-3.4	51.9*	79.6*	52.5*	33.0
CCc1cc(C(=O)Nc2ccccc2)cs1	20.8	26.5	75.0*	4.6	67.2*	51.7*	64.4*	66.3*	92.3*	80.6*	76.7*
O=C(N/N=C/c1cc([N+](=O)[O-])ccc1O)c1ccc2c(c1)OCCO2	52.0*	35.5	88.9*	-4.5	93.0*	84.8*	14.5	18.1	16.4	23.3	-1.2
N#Cc1ccc(NC(=O)c2cc(-c3cccs3)on2)cc1	-30.3	-5.6	7.7	-33.4	57.8*	1.8	-23.6	-18.0	-12.0	-11.3	-8.3
O=C(Nc1ccc2c(c1)CCC2)c1cccc(F)c1	17.6	29.6	92.0*	8.6	87.5*	76.5*	91.0*	91.2*	99.6*	87.9*	89.8*
Cc1cccc(OCc2cc(-c3ccccc3)no2)c1C	6.4	/	66.6*	19.3	67.4*	54.8*	9.4	42.9	70.0*	38.4	20.4

Bioassay records: PubChem, Sanford-Burnham Center for Chemical Genomics
